# Test results as given in PubChem BioAssay (NCATS).
# Values joined by “and” are separate entries in the source; they are usually repeats but may differ in a detail not shown here. Equal entries are not always repeated. Inconclusive results are not listed. A call without a number means that no potency is given here. Active and inactive are the calls of the source. Unless noted, the call rests on the fitted dose curve; in most records, active means well fitted curve in the direction sought with a large enough effect; inconclusive means small, poorly fitted or top-dose-only effect, or another doubt; inactive means no such curve, though single readings can be large; an effect the other way counts as inactive or inconclusive.
# Columns and labels:
# [1] = target: Mitogen-activated protein kinase 10 (Mus musculus) (UniProt Q61831); test: JNK3 AlphaScreen Assay (AID 530; active means well fitted curve in either direction with a large enough effect, not every such curve was filed as active;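 further: kinase came from lysate of stimulated human HepG2 cells; signal reports phosphorylation of biotinylated GST-cJun 1-79 at Ser73 with 10 µM ATP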)
# Procedure, shortened: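 Biotinylated GST-cJun(1-79) served as substrate for JNK3 in HepG2 lysates stimulated with IL-1beta and TNF-alpha. ATP was 10 uM final, pH 7.6. Ser73 phosphorylation was quantified by AlphaScreen (680 nm excitation).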
# [2] = target: 3',5'-cyclic-AMP phosphodiesterase 4B (Homo sapiens) (UniProt Q07343); test: qHTS Assay for Inhibitors of PDE-IV (AID 607; active means well fitted activation curve with a large enough effect in the main read-out, with a control signal flat, not every such curve was filed as active)
# Procedure, shortened: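 Cell-based read-out of cAMP via a modified cyclic nucleotide-gated channel and membrane potential dye (535/590 nm) in HEK293 cells expressing PDE4 endogenously. Compounds tested up to 22.9 uM final; 100 uM RO 20-1724 reference.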
# [3] = qHTS Assay for Lipid Storage Modulators (AID 1519; calls by dose curve); details: Drosophila S3 cells, BODIPY lipid droplet/cell ratio, laser cytometry, cells loaded with oleic acid; for activity change, negative = inhibition: at 57.5 µM (top of the series)
# Procedure, shortened: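 Cells seeded at 5,000 per well were treated with compounds over a concentration series and loaded with oleic acid (400 uM, as added). Lipid droplet fluorescence (488 nm excitation, 500-530 nm channel) was read by laser-scanning cytometry and normalized to 20 uM Triacsin C.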
# [4] = target: Ubiquitin carboxyl-terminal hydrolase 1 (Homo sapiens) (UniProt O94782); test: Inhibitors of USP1/UAF1: Pilot qHTS (AID 504865);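 further: rhodamine fluorescence freed from ubiquitin-rhodamine substrate followed over time; top concentration of the series differs between compounds; nearly all actives have a fitted effect of over 35% in size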
# Procedure, shortened: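 USP1/UAF1 complex (1nM) preincubated with compound 15 min at room temperature, then Ub-Rho substrate (150nM final) added. Fluorescence read kinetically at 480/540 nm, 6 reads every 60 seconds. Buffer: 50mM HEPES pH 7.8, 0.5mM EDTA, 0.1 mg/ml BSA, 1mM TCEP, 0.01% Tween-20.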
# [5] = target: DNA dC->dU-editing enzyme APOBEC-3G (Homo sapiens) (UniProt Q9HC16); test: qHTS for inhibitors of Vif-A3G interactions: Validation (AID 588379)
# Procedure, shortened: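 Yellow fluorescence (Ex 488, Em 500-530) of Vif-coexpressing HeLa A3G-eYFP cells, scanned by Acumen cytometer, reports blocked A3G degradation. Cells plated at 700/well overnight at 37 deg C before compound addition, then a further overnight compound incubation at 37 deg C.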
# [6] = test system: Zika virus NS2B-NS3 protease; test: Primary screen GU AMC qHTS for Zika virus inhibitors (AID 1347154); further: nearly all actives have a fitted effect of over 70% in size
# Procedure, shortened: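 Unlinked Zika NS2B hydrophilic domain/NS3 protease domain noncovalent complex (25 nM final) in 10 mM Tris-HCl pH 8.0, 0.01% Tween 20, with AMC peptide substrate. Fluorescence (ex 340, em 450 nm) change over 15 min, room temperature; percent inhibition fitted to 4-parameter Hill equation.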
# [7] = Primary qHTS for small molecule stabilizers of the endoplasmic reticulum resident proteome: Secreted ER Calcium Modulated Protein (SERCaMP) assay (AID 1508630)
# Procedure, shortened: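 The SH-SY5Y reporter protocol was run at 3 concentrations up to 38.3 uM (primary) or 11 concentrations (follow-up): 16 h compound, 100 nM thapsigargin for 4 h, then extracellular luciferase luminescence.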
# [8] = target: Cytochrome P450 2C9 (Homo sapiens) (UniProt P11712); test: qHTS Assay for Inhibitors and Substrates of Cytochrome P450 2C9 (AID 883); further: nearly all actives have a fitted effect of over 60% in size; further: potency means the concentration at half of the fitted maximal effect
# Procedure, shortened: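 CYP2C9 deoxyluciferin hydroxylation, 37C, 60 min with NADPH regeneration; 10nM enzyme, 100uM Luciferin-H (KM). Glo detection reagent stopped reaction; luminescence normalized to sulphaphenazole (57uM) full inhibition.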
# [9] = target: Cytochrome P450 3A4 (Homo sapiens) (UniProt P08684); test: qHTS Assay for Inhibitors and Substrates of Cytochrome P450 3A4 (AID 884); further: nearly all actives have a fitted effect of over 50% in size; further: potency means the concentration at half of the fitted maximal effect
# Procedure, shortened: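 Luminescent readout of luciferin produced by CYP3A4 (20 nM) dealkylation of Luciferin-PPXE, 25 uM (its KM). NADPH-driven reaction ran 60 min at RT after 10 min compound preincubation; data scaled to 57 uM ketoconazole as 100% inhibition.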
# [10] = target: Cytochrome P450 2C19 (Homo sapiens) (UniProt P33261); test: qHTS Assay for Inhibitors and Substrates of Cytochrome P450 2C19 (AID 899); further: nearly all actives have a fitted effect of over 60% in size; further: potency means the concentration at half of the fitted maximal effect
# Procedure, shortened: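 In 50mM KPO4, the reaction held 5nM enzyme and KM-level (10uM) Luciferin-H EGE; it ran 60 min at 37C after NADPH regeneration and a 10 min compound preincubation. Luminescence values were scaled to 57uM ketoconazole as complete inhibition.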
# [11] = target: Glucocorticoid receptor (Homo sapiens) (UniProt P04150); test: GR-GFP Redistribution (AID 450;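 active means compounds whose dose series gives a full or clear partial fitted curve of increased nuclear translocation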; further: potency means the concentration at half of the fitted maximal effect); details: U2OS GR-GFP nuclear translocation, laser cytometry, 2 h
# [12] = AP1 Signaling Pathway (AID 357; active means well fitted curve in either direction with a large enough effect, not every such curve was filed as active;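 further: ME-180 reporter cells stimulated with EGF at its EC50 level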); details: ME-180 AP-1-bla reporter, EGF-induced, beta-lactamase ratio, 5 h
# Procedure, shortened: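 Modulation of EGF-driven AP-1 transcription was assessed with a beta-lactamase reporter in ME-180 cells. Compound and EC50 EGF were co-incubated 5 hours at 37 °C before 2.5-hour CCF4 loading at room temperature and dual-emission reading.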
# [13] = target: Cytochrome P450 1A2 (Homo sapiens) (UniProt P05177); test: p450-cyp1a2 (AID 410; calls by dose curve; further: potency means the concentration at half of the fitted maximal effect)
# Procedure, shortened: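 20nM CYP1A2, 100uM Luciferin-ME (=Km), 100mM KPO4; cpd 10 min RT; +NADPH regen, 60 min RT; stop/detect 20 min; luminescence. Normalized to furafylline 57 uM = full inhibition.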
# [14] = NFAT Signaling Pathway (AID 444; active means well fitted curve in either direction with a large enough effect, not every such curve was filed as active;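 further: carbachol stimulus at about its EC50 of 1 µM final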); details: Jurkat NFAT-bla M1, carbachol, beta-lactamase ratio, 5 h
# Procedure, shortened: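 Jurkat cells carrying an NFAT-driven β-lactamase reporter and co-transfected muscarinic M1 receptor were treated with compound plus carbachol (1 uM final, an EC50 level) for 5 h at 37 °C. CCF4 loading followed for 1 h at RT; 460/530 nm ratio gave %activity.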
# [15] = Stat Signaling Pathway (AID 446; active means well fitted curve in either direction with a large enough effect, not every such curve was filed as active;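 further: ME-180 cervical cancer cells given 40 pM IL-6 alongside compound; SIE-controlled beta-lactamase reporter measured as 460/530 nm FRET emission ratio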); details: ME-180 (cervical carcinoma) SIE beta-lactamase reporter, IL-6 stimulated, 5 h
# Procedure, shortened: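 FRET read-out (405 nm excitation, 460/530 nm emission) of a beta-lactamase reporter under a STAT-inducible element in ME-180 cervical carcinoma cells. Cells with compound receive 40 pM IL-6 for 5 h. Values are normalised to AC90 stimulation and AC90 JAK-inhibitor controls.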
# [16] = target: Glucocorticoid receptor (Homo sapiens) (UniProt P04150); test: GR-EFC Redistribution (AID 451; calls by dose curve; further: potency means the concentration at half of the fitted maximal effect); details: CHO-K1 GR-EFC translocation, beta-gal luminescence, 2 h
# Procedure, shortened: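 CHO-K1 cells stably expressing nuclear-localized β-gal enzyme acceptor and GR fused C-terminally to the enzyme donor fragment; ligand-driven nuclear translocation restores β-gal by complementation. Compounds titrated up to 46 uM final, 2 h at 37 °C; luminescence read.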
# [17] = target: Cytochrome P450 3A4 (Homo sapiens) (UniProt P08684); test: qHTS Assay for Activators of Cytochrome P450 3A4 (AID 885); further: nearly all actives have a fitted effect of over 65% in size
# Procedure, shortened: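 Luminescent readout of luciferin formed from 25 uM Luciferin-PPXE (KM level) by 20 nM CYP3A4 in 200 mM KPO4, with 60 min NADPH-driven reaction at room temperature after 10 min compound exposure. Ketoconazole (57 uM) defined 100% inhibition.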
# [18] = target: Guanine nucleotide-binding protein G(i) subunit alpha-1 (Homo sapiens) (UniProt P63096); test: qHTS Assay for Inhibitors of RGS12 GoLoco Motif Activity (Green Fluorophore) (AID 879);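 further: negative values mean loss of peptide binding seen as reduced polarization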
# Procedure, shortened: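 A drop in FITC polarization marked displacement of the FITC-tagged RGS12 GoLoco peptide (10 nM) from Gαi1 (50 nM). Compounds were incubated 10 min at room temperature in Tris pH 7.5 buffer containing 150 mM NaCl, 0.1 mM GDP and 0.05% NP40; unlabeled peptide titration served as control.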
# [19] = target: Pyruvate kinase PKM (Homo sapiens) (UniProt P14618); test: qHTS Assay for Activators of Human Muscle Pyruvate Kinase (AID 954; active means well fitted curve in the direction sought with a large enough effect, not every such curve was filed as active)
# Procedure, shortened: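 ATP production by PKM2 detected via luciferase luminescence after 1 h room-temperature reaction (0.1 nM enzyme, PEP at Km 0.5 mM, ADP 0.1 mM, pH 7.2 imidazole buffer). Inhibition scaled to no-enzyme control; activation referenced to 0.3 nM enzyme wells.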
# [20] = target: alpha-glucosidase (Oryza sativa, rice) (UniProt Q653V4); test: Counterscreen for Glucocerebrosidase Inhibitors: qHTS Assay for Rice alpha-Glucosidase at pH 5.0 (AID 997)
# Procedure, shortened: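 Endpoint fluorogenic assay at pH 5.0: compounds (0.7 nM to 77 uM) titrated against 4 nM rice enzyme and 400 uM 4-MU-alpha-glucoside for 20 min at room temperature; NaOH/glycine stop, read ex 365/em 440 nm, Hill-fitted AC50.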
# [21] = measured here: cell count channel max response
# [22] = measured here: lipid channel max response
# 3',5'-cyclic-AMP phosphodiesterase 4B (Homo sapiens), sequence (Q07343 whole entry, looked up): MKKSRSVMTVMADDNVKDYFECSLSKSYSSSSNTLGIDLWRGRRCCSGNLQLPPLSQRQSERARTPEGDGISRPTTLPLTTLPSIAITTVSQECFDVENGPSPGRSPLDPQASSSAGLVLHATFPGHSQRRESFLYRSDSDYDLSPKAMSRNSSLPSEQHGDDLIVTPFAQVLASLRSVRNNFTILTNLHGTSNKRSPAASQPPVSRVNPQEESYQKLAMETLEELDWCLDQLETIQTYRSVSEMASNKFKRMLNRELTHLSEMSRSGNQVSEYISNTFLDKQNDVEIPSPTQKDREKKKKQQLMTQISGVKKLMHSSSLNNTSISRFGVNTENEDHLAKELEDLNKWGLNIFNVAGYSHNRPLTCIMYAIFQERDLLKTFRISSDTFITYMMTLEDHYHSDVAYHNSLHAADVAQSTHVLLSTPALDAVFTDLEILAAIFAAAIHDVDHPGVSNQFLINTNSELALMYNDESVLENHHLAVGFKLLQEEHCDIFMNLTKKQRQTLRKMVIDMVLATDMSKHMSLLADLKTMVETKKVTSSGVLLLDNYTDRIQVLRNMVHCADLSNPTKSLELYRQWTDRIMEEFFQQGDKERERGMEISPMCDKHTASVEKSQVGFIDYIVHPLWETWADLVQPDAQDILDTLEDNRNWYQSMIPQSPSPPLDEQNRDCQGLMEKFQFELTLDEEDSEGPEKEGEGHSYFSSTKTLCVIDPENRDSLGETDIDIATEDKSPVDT
# Cytochrome P450 3A4 (Homo sapiens), sequence (P08684 whole entry, looked up): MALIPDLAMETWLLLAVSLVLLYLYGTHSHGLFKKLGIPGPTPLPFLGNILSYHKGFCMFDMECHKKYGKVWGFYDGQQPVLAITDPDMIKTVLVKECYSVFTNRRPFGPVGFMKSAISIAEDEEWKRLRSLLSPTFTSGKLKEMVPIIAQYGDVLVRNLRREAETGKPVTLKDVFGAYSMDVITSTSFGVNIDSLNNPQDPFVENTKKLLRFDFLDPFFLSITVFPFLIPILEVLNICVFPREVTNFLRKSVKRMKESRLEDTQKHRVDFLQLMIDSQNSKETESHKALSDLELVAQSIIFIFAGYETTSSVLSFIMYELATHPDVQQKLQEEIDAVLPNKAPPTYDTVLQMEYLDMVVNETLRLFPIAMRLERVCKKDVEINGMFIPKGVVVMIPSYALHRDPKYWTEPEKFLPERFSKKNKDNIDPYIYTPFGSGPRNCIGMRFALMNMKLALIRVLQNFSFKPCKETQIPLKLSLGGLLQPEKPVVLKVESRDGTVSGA
# Cytochrome P450 2C19 (Homo sapiens), sequence (P33261 whole entry, looked up): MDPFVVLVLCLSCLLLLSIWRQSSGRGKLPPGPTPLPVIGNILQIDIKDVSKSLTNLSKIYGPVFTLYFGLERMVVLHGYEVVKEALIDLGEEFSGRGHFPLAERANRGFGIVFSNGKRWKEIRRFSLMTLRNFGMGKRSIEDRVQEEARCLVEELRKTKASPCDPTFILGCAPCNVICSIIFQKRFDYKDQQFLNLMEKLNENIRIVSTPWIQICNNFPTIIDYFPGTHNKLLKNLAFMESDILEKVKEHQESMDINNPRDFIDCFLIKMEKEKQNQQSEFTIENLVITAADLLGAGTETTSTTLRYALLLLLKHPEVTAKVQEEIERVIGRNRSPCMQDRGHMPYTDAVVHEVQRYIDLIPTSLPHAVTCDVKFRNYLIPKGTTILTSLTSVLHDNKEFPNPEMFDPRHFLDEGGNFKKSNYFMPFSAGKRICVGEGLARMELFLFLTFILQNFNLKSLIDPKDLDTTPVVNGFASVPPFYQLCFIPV
# DNA dC->dU-editing enzyme APOBEC-3G (Homo sapiens), sequence (Q9HC16 whole entry, looked up): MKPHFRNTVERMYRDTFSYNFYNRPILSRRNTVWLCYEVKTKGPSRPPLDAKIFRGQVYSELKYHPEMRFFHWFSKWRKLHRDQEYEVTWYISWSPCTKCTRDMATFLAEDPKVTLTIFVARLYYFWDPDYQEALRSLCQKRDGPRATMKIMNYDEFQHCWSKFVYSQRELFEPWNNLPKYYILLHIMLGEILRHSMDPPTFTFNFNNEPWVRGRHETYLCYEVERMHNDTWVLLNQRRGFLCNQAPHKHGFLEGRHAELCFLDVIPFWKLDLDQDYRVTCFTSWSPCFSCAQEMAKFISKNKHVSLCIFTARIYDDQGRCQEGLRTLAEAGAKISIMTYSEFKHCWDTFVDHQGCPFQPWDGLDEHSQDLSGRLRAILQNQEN
# Cytochrome P450 1A2 (Homo sapiens), sequence (P05177 whole entry, looked up): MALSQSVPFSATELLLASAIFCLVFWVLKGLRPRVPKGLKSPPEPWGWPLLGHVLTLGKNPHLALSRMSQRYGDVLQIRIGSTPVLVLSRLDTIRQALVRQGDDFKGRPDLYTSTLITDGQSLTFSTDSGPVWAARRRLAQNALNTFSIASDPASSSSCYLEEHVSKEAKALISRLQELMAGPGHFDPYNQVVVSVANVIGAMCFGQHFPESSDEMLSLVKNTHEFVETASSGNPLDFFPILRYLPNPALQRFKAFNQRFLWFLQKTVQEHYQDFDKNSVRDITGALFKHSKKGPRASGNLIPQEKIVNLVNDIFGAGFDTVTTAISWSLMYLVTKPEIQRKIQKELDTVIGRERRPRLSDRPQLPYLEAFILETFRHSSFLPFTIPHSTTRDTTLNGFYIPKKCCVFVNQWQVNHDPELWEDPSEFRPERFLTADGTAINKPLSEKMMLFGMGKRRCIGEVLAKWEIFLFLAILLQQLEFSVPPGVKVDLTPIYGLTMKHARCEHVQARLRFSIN
# Cytochrome P450 2C9 (Homo sapiens), sequence (P11712 whole entry, looked up): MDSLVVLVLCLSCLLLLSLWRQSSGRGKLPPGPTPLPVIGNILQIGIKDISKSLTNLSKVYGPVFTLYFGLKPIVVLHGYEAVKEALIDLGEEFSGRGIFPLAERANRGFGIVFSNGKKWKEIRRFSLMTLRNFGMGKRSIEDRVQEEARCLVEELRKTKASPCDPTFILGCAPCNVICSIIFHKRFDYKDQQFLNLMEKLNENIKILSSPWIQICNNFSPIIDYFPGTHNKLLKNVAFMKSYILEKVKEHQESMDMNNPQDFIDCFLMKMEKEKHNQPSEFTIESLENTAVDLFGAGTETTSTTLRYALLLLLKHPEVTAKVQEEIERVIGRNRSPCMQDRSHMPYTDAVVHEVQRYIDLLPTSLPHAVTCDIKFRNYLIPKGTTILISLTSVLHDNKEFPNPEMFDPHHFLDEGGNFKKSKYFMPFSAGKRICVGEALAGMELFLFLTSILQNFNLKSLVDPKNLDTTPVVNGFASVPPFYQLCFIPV
# Ubiquitin carboxyl-terminal hydrolase 1 (Homo sapiens), sequence (O94782 whole entry, looked up): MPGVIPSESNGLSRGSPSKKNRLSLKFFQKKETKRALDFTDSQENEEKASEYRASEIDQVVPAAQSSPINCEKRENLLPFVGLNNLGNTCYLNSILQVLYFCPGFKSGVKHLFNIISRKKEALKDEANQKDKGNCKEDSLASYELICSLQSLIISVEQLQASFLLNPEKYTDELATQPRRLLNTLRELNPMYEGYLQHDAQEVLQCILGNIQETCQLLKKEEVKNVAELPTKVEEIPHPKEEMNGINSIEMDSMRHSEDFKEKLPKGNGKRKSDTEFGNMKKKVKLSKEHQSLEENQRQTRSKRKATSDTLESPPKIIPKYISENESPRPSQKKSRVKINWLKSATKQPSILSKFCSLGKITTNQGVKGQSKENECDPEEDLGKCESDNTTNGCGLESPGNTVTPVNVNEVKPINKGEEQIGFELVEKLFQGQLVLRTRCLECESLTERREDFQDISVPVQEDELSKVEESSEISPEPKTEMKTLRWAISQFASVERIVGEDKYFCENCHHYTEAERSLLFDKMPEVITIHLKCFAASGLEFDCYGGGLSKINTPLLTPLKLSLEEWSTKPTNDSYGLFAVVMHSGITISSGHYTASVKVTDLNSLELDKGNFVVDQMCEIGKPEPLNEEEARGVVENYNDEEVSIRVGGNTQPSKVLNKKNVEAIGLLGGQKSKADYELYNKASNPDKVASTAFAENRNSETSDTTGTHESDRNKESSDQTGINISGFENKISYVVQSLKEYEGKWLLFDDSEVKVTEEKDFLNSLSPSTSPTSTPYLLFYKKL
# Glucocorticoid receptor (Homo sapiens), sequence (P04150 whole entry, looked up, the tested form may be a part): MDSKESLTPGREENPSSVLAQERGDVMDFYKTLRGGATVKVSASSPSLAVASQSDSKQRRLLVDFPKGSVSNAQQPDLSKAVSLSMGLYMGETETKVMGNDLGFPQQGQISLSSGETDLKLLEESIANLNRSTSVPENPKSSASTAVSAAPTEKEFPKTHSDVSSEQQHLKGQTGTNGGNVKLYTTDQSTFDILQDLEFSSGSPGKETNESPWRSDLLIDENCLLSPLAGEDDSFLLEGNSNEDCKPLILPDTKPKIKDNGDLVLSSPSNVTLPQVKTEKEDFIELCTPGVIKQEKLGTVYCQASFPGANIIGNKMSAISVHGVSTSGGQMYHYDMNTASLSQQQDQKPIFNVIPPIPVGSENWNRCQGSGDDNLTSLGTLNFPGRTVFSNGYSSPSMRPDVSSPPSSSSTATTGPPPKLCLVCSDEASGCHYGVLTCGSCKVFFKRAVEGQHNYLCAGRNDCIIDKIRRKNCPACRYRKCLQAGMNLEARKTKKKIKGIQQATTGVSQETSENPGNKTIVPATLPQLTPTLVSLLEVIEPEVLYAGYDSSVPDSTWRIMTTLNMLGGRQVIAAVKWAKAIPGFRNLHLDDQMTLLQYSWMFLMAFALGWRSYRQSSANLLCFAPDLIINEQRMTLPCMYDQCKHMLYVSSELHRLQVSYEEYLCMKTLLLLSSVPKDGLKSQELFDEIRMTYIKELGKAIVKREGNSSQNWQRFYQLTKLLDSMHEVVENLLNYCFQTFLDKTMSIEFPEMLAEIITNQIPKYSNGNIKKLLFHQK
structure (smiles),measurement,setting,value
OC[C@@H]1O[C@@H](n2cnc3c(N[C@H]4CCC[C@@H]4O)ncnc32)[C@H](O)[C@H]1O,Potency,[1],inactive
same,Potency,[2],inactive
same,"activity change, negative = inhibition",[3],3.72% (inactive)
same,max response,[3]; [21],-18.9%
same,max response,[3]; [22],-17.5%
same,Potency,[4],inactive
same,Potency,[5],inactive
same,Potency,[6],inactive
same,Potency,[7],inactive
CSc1nc(N)c2ncn([C@H]3O[C@H](COP(=O)(O)OP(=O)(O)OP(=O)(O)O)[C@@H](O)[C@@H]3O)c2n1,Potency,[1],inactive
same,Potency,[8],inactive
same,Potency,[9],inactive
same,Potency,[10],inactive
same,"activity change, negative = inhibition",[3],4.02% (inactive)
same,max response,[3]; [21],-2.91%
same,max response,[3]; [22],1.82%
same,Potency,[5],inactive
same,Potency,[6],inactive
same,Potency,[7],inactive
CC(C)=CCC/C(C)=C/CC/C(C)=C/CC/C(C)=C/CO,Potency,[9],inactive
same,"activity change, negative = inhibition",[3],7.37% (inactive)
same,max response,[3]; [21],9.56%
same,max response,[3]; [22],21.5%
same,Potency,[4],inactive
same,Potency,[6],inactive
same,Potency,[7],inactive
N[C@@](C(=O)O)(c1ccc(P(=O)(O)O)cc1)C1CC1,Potency,[11],> 46 µM (inactive)
same,Potency,[1],inactive
same,"activity change, negative = inhibition",[3],-7.82% (inactive)
same,max response,[3]; [21],3.93%
same,max response,[3]; [22],-1.11%
same,Potency,[5],inactive
same,Potency,[6],inactive
same,Potency,[7],inactive
COc1cc(CNC(=O)CCCC/C=C\C(C)C)ccc1O,"activity change, negative = inhibition",[12]; at 17.2 µM (top of the series),7.68% (inactive)
same,Potency,[13],1.58 µM (active) and 2 µM (active) and 3.16 µM (active)
same,"activity change, negative = inhibition",[14]; at 17.2 µM (top of the series),-1.65% (inactive)
same,"activity, negative = inhibition",[15]; at 17.2 µM (top of the series),-15.5% (inactive)
same,Potency,[11],> 20.6 µM (inactive) and > 46 µM (inactive)
same,Potency,[16],> 20.6 µM (inactive) and > 46 µM (inactive)
same,Potency,[1],inactive
same,Potency,[2],inactive
same,Potency,[8],2 µM (active) and 1.26 µM (active)
same,Potency,[9],3.98 µM (active)
same,Potency,[17],inactive
same,Potency,[10],7.94 µM (active) and 6.31 µM (active)
same,Potency,[5],inactive
same,Potency,[6],inactive
same,Potency,[7],inactive
CCn1ccnc1C[C@@H]1COc2ccccc2O1,"activity change, negative = inhibition",[12]; at 38 µM (top of the series),-10% (inactive)
same,Potency,[13],15.8 µM (active)
same,"activity change, negative = inhibition",[14]; at 38 µM (top of the series),-4.02% (inactive)
same,"activity, negative = inhibition",[15]; at 38 µM (top of the series),-3.71% (inactive)
same,Potency,[11],> 46 µM (inactive)
same,Potency,[16],> 46 µM (inactive)
same,Potency,[1],inactive
same,Potency,[2],inactive
same,outcome,[18],inactive
same,Potency,[9],inactive
same,outcome,[19],inactive
same,outcome,[20],inactive
same,Potency,[5],inactive
same,Potency,[6],inactive
same,Potency,[7],inactive
C[C@H](CCC(=O)O)[C@H]1CC[C@H]2[C@H]3C(CC[C@]12C)[C@@]1(C)CC[C@@H](O)C[C@H]1C[C@H]3O (stereo partly specified),"activity change, negative = inhibition",[3],-7.53% (inactive)
same,max response,[3]; [21],14.2%
same,max response,[3]; [22],5.28%
same,Potency,[4],inactive
same,Potency,[5],inactive
same,Potency,[6],inactive
same,Potency,[7],inactive
Cc1ncc2c(c1O)COP(=O)(O)OC2,Potency,[16],> 46 µM (inactive)
same,Potency,[1],inactive
same,Potency,[2],inactive
same,"activity change, negative = inhibition",[3],0.354% (inactive)
same,max response,[3]; [21],-3.73%
same,max response,[3]; [22],-4.32%
same,Potency,[4],inactive
same,Potency,[5],inactive
same,Potency,[6],inactive
same,Potency,[7],inactive
C[C@@H](C(=O)O)c1ccc(-c2ccccc2)c(F)c1,Potency,[13],10 µM (active)
same,"activity change, negative = inhibition",[14]; at 17.2 µM (top of the series),3.63% (inactive)
same,"activity, negative = inhibition",[15]; at 17.2 µM (top of the series),1.05% (inactive)
same,Potency,[11],> 20.6 µM (inactive) and > 46 µM (inactive)
same,Potency,[16],> 20.6 µM (inactive) and > 46 µM (inactive)
same,Potency,[1],inactive
same,Potency,[2],inactive
same,Potency,[10],631 nM (active)
same,Potency,[4],inactive
same,Potency,[5],inactive
same,Potency,[6],inactive
same,Potency,[7],inactive
NC(N)=NCCC[C@@H](N)C(=O)O,Potency,[9],inactive
same,"activity change, negative = inhibition",[3],-2.14% (inactive)
same,max response,[3]; [21],-17.8%
same,max response,[3]; [22],-21.4%
same,Potency,[4],inactive
same,Potency,[5],inactive
same,Potency,[6],inactive
same,Potency,[7],inactive
N[C@@H](CCCP(=O)(O)O)C(=O)O,Potency,[11],> 46 µM (inactive)
same,Potency,[16],> 46 µM (inactive)
same,Potency,[1],inactive
same,Potency,[2],inactive
same,"activity change, negative = inhibition",[3],-1.39% (inactive)
same,max response,[3]; [21],15.6%
same,max response,[3]; [22],17.3%
same,Potency,[5],inactive
same,Potency,[6],inactive
same,Potency,[7],inactive
